Assay [1] concerns the target Glutathione peroxidase 1 (Homo sapiens) (UniProt P07203). The assay is described as follows: Primary qHTS Assay for Inhibitors of Recombinant Selenoprotein Glutathione Peroxidase 1 (GPX1) (AID 1845191). Note: nearly all actives have a fitted effect of over 65% in size. The gist of the method: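 Recombinant GPX1 (10 nM final) was preincubated with compound for 30 min at room temperature, then reacted with 1 mM GSH, 0.5 mM CHP, 0.5 mM NADPH and 100 nM glutathione reductase; NADPH fluorescence (340/450 nm) was read at 0 and 15 min.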
For orientation: qHTS replaces the single test concentration by a dilution series.

Assay [2] concerns the target Phospholipid hydroperoxide glutathione peroxidase GPX4 (Homo sapiens) (UniProt P36969). The assay is described as follows: Primary qHTS Assay for Inhibitors of Recombinant Selenoprotein Glutathione Peroxidase 4 (GPX4) (AID 1845192). Note: nearly all actives have a fitted effect of over 65% in size. The gist of the method: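 GR-coupled readout: 100 nM GR, 1 mM GSH, 0.5 mM NADPH; NADPH fluorescence (ex 340/em 450 nm) read at t=0 and after 15 min RT. GPX4 200 nM, preincubated 30 min with compound; substrate 0.5 mM CHP.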

Assay [3] in a line: Quantitative High-Throughput drug screen in 47 multiple myeloma cell lines against the NCATS MIPE library collection: FR4_PLB cell viability assay (AID 1918924; note: nearly all actives have a fitted effect of over 35% in size; note: potency is the fitted concentration of half-maximal effect). Put shortly: (§1)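 Viability readout: CellTiter-Glo luminescence following 5 min room-temperature incubation with reagent. Prior exposure: 48 h, 37C, humidified 5% CO2, 500 cells per well.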
Assay [4] in a line: Quantitative High-Throughput drug screen in 47 multiple myeloma cell lines against the NCATS MIPE library collection: Delta47_JCRB cell viability assay (AID 1918925; note: nearly all actives have a fitted effect of over 45% in size; note: potency is the fitted concentration of half-maximal effect). Put shortly:
(§2)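 Relative luminescence from CellTiter-Glo served as the viability signal, referenced to DMSO-treated (100%) and cell-free medium (0%) controls. Treatment lasted 48 hours at 37C with 500 cells per well.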

Assay [5] in a line: Quantitative High-Throughput drug screen in 47 multiple myeloma cell lines against the NCATS MIPE library collection: EJM_DSMZ cell viability assay (AID 1918926; note: nearly all actives have a fitted effect of over 30% in size; note: potency is the fitted concentration of half-maximal effect). Put shortly: as §2
A short description of assay [6]: Quantitative High-Throughput drug screen in 47 multiple myeloma cell lines against the NCATS MIPE library collection: ARP1_JJKsccF8 cell viability assay (AID 1918928; note: nearly all actives have a fitted effect of over 40% in size; note: potency is the fitted concentration of half-maximal effect). The gist of the method:
(§3)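 Myeloma cells, 500 per well, were exposed to MIPE 4.0 drugs by pin transfer for 48 h at 37 °C, 5% CO2. Viability was read as ATP luminescence with CellTiter-Glo, normalised to DMSO-only (100%) and medium-only (0%) wells.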

The nature of assay [7]: Quantitative High-Throughput drug screen in 47 multiple myeloma cell lines against the NCATS MIPE library collection: Karpas620_DSMZ cell viability assay (AID 1918959). Note: nearly all actives have a fitted effect of over 30% in size. Note: potency is the fitted concentration of half-maximal effect. The gist of the method: as §1
The nature of assay [8]: Quantitative High-Throughput drug screen in 47 multiple myeloma cell lines against the NCATS MIPE library collection: KMM1_JCRB cell viability assay (AID 1918960). Note: nearly all actives have a fitted effect of over 30% in size. Note: potency is the fitted concentration of half-maximal effect. The gist of the method:
as §3

Assay [9] is described as follows: Quantitative High-Throughput drug screen in 47 multiple myeloma cell lines against the NCATS MIPE library collection: JIM3_ECACC cell viability assay (AID 1918963; note: nearly all actives have a fitted effect of over 35% in size; note: potency is the fitted concentration of half-maximal effect). The gist of the method: as §1
Assay [10] in a line: Quantitative High-Throughput drug screen in 47 multiple myeloma cell lines against the NCATS MIPE library collection: AMO1_DSMZ cell viability assay (AID 1918927; note: nearly all actives have a fitted effect of over 30% in size; note: potency is the fitted concentration of half-maximal effect). Put shortly:
as §2

Assay [11] is described as follows: Quantitative High-Throughput drug screen in 47 multiple myeloma cell lines against the NCATS MIPE library collection: ARD_JJKsccE7 cell viability assay (AID 1918929; note: potency is the fitted concentration of half-maximal effect). Put shortly: as §2
Assay [12] deals with Luciferin 4-monooxygenase (Photinus pyralis) (UniProt P08659). The assay can be described thus: Primary firefly luciferase (FLuc) qHTS assay for identification of artifact compounds. (AID 1845220). Note: nearly all actives have a fitted effect of over 60% in size. Put shortly:
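qHTS, 15 min compound preincubation with substrate (10 uM luciferin, 10 uM ATP) at RT, then 10 nM FLuc; 5 min; luminescence; % inhibition vs no-enzyme/DMSO controls, 4-parameter Hill fit.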

A short description of assay [13]: Primary fluorescence-based thiol-reactive (MSTI) qHTS assay for identification of artifact compounds. (AID 1845221).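 Note: thiol-reactive compounds lower the probe fluorescence signal; nearly all actives have a fitted effect of over 65% in size.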 The gist of the method: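 Probe: MSTI 4 uM, PBS pH 7.4, 2% DMSO. Incubation 1 h, RT, light-protected. Readout fluorescence 525/598 nm.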
Assay [14] relates to Nanoluciferase (engineered Oplophorus gracilirostris luciferase). The assay is described as follows: Primary Nanoluciferase (NLuc) qHTS assay for identification of artifact compounds. (AID 1845222). Put shortly: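 Luminescence read-out of secreted NLuc in S16 cell conditioned medium (1:55); compounds tested with 15 min RT preincubation, then Nano-Glo substrate 1:100, 5 min. % inhibition vs no-enzyme and DMSO controls, 4-parameter Hill fit.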

Assay [15] can be described thus: Primary redox qHTS assay for identification of artifact compounds. (AID 1845223). Put shortly:
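Amplex Red (25 uM) and HRP (250 mU/mL) in HBSS, with compounds for 15 min, then 250 uM DTT for 30 min, room temperature, dark. Fluorescence 525/598 nm read; normalized to DMSO and 10 uM DA3003; Hill fit.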

Assay [16] can be described thus: Quantitative High-Throughput drug screen in 47 multiple myeloma cell lines against the NCATS MIPE library collection: JIM1_ECACC cell viability assay (AID 1918964; note: potency is the fitted concentration of half-maximal effect). The gist of the method:
as §2

A short description of assay [17]: Quantitative High-Throughput drug screen in 47 multiple myeloma cell lines against the NCATS MIPE library collection: Karpas417_ECACC cell viability assay (AID 1918961). Note: potency is the fitted concentration of half-maximal effect. To be noted: Karpas417 myeloma viability, CellTiter-Glo ATP luminescence, 48 h; viability (% of DMSO): at 45.8 µM (top of the series). The gist of the method: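 Approved and investigational drugs from MIPE 4.0 were added by pin tool to 500 cells per well. After 48 hours at 37C, ATP-based CellTiter-Glo luminescence indicated remaining viability.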

Results filed as inconclusive are left out. Activity calls are given as the source filed them. Calls come from the whole dose curve; as a rule, active = well fitted curve in the direction sought with a large enough effect; inconclusive = small, poorly fitted or top-dose-only effect, or another doubt; inactive = no such curve, though single readings can be large; an effect the other way counts as inactive or inconclusive.

Sequence of Glutathione peroxidase 1 (Homo sapiens) (P07203 whole entry, looked up): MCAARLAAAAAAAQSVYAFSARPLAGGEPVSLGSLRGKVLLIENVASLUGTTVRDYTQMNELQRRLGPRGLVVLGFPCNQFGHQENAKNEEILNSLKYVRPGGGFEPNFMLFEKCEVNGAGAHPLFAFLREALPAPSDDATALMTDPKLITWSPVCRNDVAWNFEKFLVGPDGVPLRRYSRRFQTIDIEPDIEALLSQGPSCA
Sequence of Phospholipid hydroperoxide glutathione peroxidase GPX4 (Homo sapiens) (P36969 whole entry, looked up): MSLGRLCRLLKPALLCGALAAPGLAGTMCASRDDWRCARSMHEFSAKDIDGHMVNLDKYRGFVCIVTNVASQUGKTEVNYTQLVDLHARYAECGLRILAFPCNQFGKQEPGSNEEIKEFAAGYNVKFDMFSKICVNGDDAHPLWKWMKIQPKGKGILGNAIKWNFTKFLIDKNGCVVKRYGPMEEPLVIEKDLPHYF

As to `O=P(O)(O)C(O)(Cn1ccnc1)P(=O)(O)O`, the Potency entry in assay [1], in [2], in assay [3], in [4], in [5] and in assay [6] was “inactive” throughout. Also, the Potency entry in assay [7], in assay [8] and in [9] was “inactive” in each case.

`CCCCc1ccc2nc(NC(=O)OC)[nH]c2c1`: the Potency result in assay [1], in assay [2] and in assay [10] was “inactive” each time. The Potency is 0.0021 µM (active) in assay [3], 0.0264 µM (active) in assay [5], 0.0066 µM (active) in [6] and 0.0093 µM (active) in assay [11].

`CCCS(=O)c1ccc2nc(NC(=O)OC)[nH]c2c1` (stereo not given): the Potency result in assay [1], in assay [2], in assay [12], in assay [13], in assay [5] and in assay [10] was “inactive” in each case. Moreover, the Potency entry in assay [7], in [8] and in assay [16] was “inactive” in each case. The compound was called inactive in assay [14] and in assay [15]. The Potency is 11.8 µM (active) in [3] and 23.5 µM (active) in assay [6].

Take `Cc1cc(C2CCCCC2)n(O)c(=O)c1`: the Potency entry in assay [1] and in assay [2] was “inactive” throughout. In addition, the Potency in assay [3] is 6.62 µM (active); in assay [4] it was 6.62 µM (active); in [5], 16.6 µM (active); in assay [10] it was 7.43 µM (active); in assay [6], 9.35 µM (active); in [11], 9.35 µM (active). Moreover, the Potency in assay [7] was 8.33 µM (active); in assay [8], 9.35 µM (active); in assay [17] it was 2.96 µM (active); in assay [9], 8.33 µM (active); in [16], 3.32 µM (active).

In the case of `CN1CCC(=C2c3ccccc3CCc3sccc32)CC1`, the Potency entry in [1], in assay [2], in assay [3], in assay [5] and in [6] was “inactive” throughout.

With `Cc1ncc([N+](=O)[O-])n1CC(C)O` (stereo not given), the Potency result in assay [1], in [2], in assay [3], in assay [5], in assay [10] and in assay [6] was “inactive” throughout. Also, the Potency result in [11], in [7] and in assay [8] was “inactive” throughout.

Regarding `CCN(CC)C(=S)SSC(=S)N(CC)CC`, the Potency result in assay [1] and in [2] was “inactive” throughout. For the same compound, the Potency in assay [3] is 0.0074 µM (active); in assay [4] it was 0.0118 µM (active); in assay [5], 0.0066 µM (active); in assay [10], 0.0372 µM (active); in [6], 0.0235 µM (active); in assay [9], 0.001 µM (active).

With `Cc1nc(-c2ccc(OCC(C)C)c(C#N)c2)sc1C(=O)O`, the Potency entry in assay [1], in assay [2], in [3], in assay [4], in assay [5] and in [10] was “inactive” in each case. For the same compound, the Potency entry in assay [6], in [11] and in assay [16] was “inactive” in each case.

For `O=C(O)c1cn(-c2ccc(F)cc2)c2cc(N3CCNCC3)c(F)cc2c1=O`, the Potency entry in assay [1], in [2], in assay [3], in [4], in [5] and in [10] was “inactive” in each case. In addition, the Potency entry in assay [11] and in assay [16] was “inactive” in each case.

On to `CC(C)[N+]1(C)[C@@H]2CC[C@H]1CC(OC(=O)C(CO)c1ccccc1)C2` (stereo not given in full), for which the Potency entry in assay [1], in assay [2], in assay [3], in [4], in assay [5] and in assay [6] was “inactive” throughout. Also, the Potency result in assay [9] was “inactive”.

For the compound `CC1Cc2ccccc2N1NC(=O)c1ccc(Cl)c(S(N)(=O)=O)c1` (stereo not given), the Potency result in [1], in assay [2], in assay [3], in [4], in assay [5] and in assay [6] was “inactive” throughout. In addition, the Potency result in [7] was “inactive”.

For the origin of these results see PubChem BioAssay (NCATS).
